Here are results for 20 molecules from PubChem BioAssay (EPA / NIEHS).

Each structure is given as a SMILES string. Records with an inconclusive call do not appear. Activity calls are given as the source filed them. How the source made its calls, unless noted: active means hit-call score of the fitted dose curve at least 0.9, where 1 is the maximum; inactive means score below 0.9.

The nature of assay [1]: ATG_NFI_CIS: Attagene CIS-FACTORIAL HepG2 Assay for human Nuclear Factor I (NFI) (AID 2282989). Particulars: HepG2 cis-regulatory reporter, NFI response element transcription; actives raise or lower the signal. The method in brief: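 Endogenous TF activity in HepG2 cells transiently transfected with cis-element-driven multiplexed reporter units, read 24 h after dosing. Reporter mRNA quantified by RT-PCR, 6-FAM labelling, HpaI digestion and capillary electrophoresis; bidirectional fit versus DMSO.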

The target in assay [2] is Myc proto-oncogene protein (Homo sapiens) (UniProt P01106). Description: ATG_Myc_CIS: Attagene CIS-FACTORIAL HepG2 Assay for human Myelocytomatosis (Myc) Proto-Oncogene Transcription Factor (AID 2282990). Conditions: HepG2, Attagene cis-reporter transcription factor activity; actives raise or lower the signal. The method in brief:
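DMSO-normalised, bidirectionally fitted reporter mRNA signal. HepG2 cells transfected with cis reporter constructs, treated 24 h; transcripts detected by RT-PCR, 6-FAM primer extension and CE.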

The nature of assay [3]: ATG_NF_kB_CIS: Attagene CIS-FACTORIAL HepG2 Assay for human Nuclear Factor Kappa B (NF-kB) (AID 2282991). Particulars: HepG2 Attagene cis-factorial NF-kB reporter mRNA; actives raise or lower the signal. The method, boiled down:
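Measures mRNA induction of an NF-kB-responsive cis-element reporter in HepG2 cells transfected with multiple reporter units, sampled 24 h post-dosing; quantified by fluorescence after RT-PCR and capillary electrophoresis, fitted for activation or inhibition against DMSO.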

A short description of assay [4]: ATG_NRF2_ARE_CIS: Attagene CIS-FACTORIAL HepG2 Assay for human Nuclear Factor Erythroid 2 Related Factor 2 (NFR2) response to Antioxidant Response Elements (ARE) (AID 2282992).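 On AC50: reporter mRNA level measured by RT-PCR and capillary electrophoresis fluorescence.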 Conditions: HepG2 Attagene ARE/NRF2 reporter, transcription factor activity; actives raise or lower the signal. The method in brief:
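HepG2 cells transiently transfected with multiplexed cis-element reporter constructs, 24 h after chemical dosing; reporter mRNA quantified by RT-PCR, fluorescent primer extension, HpaI digestion and capillary electrophoresis. Bidirectional fit relative to DMSO.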

The nature of assay [5]: ATG_Oct_MLP_CIS: Attagene CIS-FACTORIAL HepG2 Assay for human Octamer-Binding Transcription Factor (Oct) (AID 2282993). Conditions: HepG2 Attagene cis-factorial Oct reporter, mRNA; actives raise or lower the signal. The method in brief: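 HepG2 cells transiently transfected with cis-element-driven reporter transcription units (endogenous TF activity); 24 h compound exposure. Reporter mRNA quantified by RT-PCR, 6-FAM labelling, HpaI digestion and capillary electrophoresis; bidirectional fit versus DMSO baseline.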

In assay [6] the target is Cellular tumor antigen p53 (Homo sapiens) (UniProt P04637). Description: ATG_p53_CIS: Attagene CIS-FACTORIAL HepG2 Assay for human p53 Transcription Factor (AID 2282994). Conditions: HepG2 p53 cis-element reporter, Attagene mRNA; actives raise or lower the signal. The method, boiled down:
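HepG2 cells transiently transfected with cis-regulated multiple reporter transcription units, dosed 24 h. Reporter mRNA measured by RT-PCR, 6-FAM primer extension, HpaI digestion and capillary electrophoresis; bidirectional fit relative to DMSO.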

Assay [7] has as its target human Peroxisome Proliferator-activated Receptor alpha (PPARa), PPARA (gene 5465) (UniProt Q07869). Description: ATG_PPARa_TRANS: Attagene TRANS-FACTORIAL HepG2 Assay for human Peroxisome Proliferator-activated Receptor alpha (PPARa) (AID 2283001; active means hit-call score of the fitted dose curve at least 0.9, where 1 is the maximum;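 on AC50: potency for gain of reporter signal over DMSO so agonist or activator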). The method, boiled down:
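Gain-of-signal endpoint: reporter mRNA induction relative to DMSO, detected by fluorescent RT-PCR and capillary electrophoresis. HepG2 cells transiently carried GAL4-UAS-driven reporter units plus NR-Gal4 fusion; exposure lasted 24 h.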

The target in assay [8] is human Retinoic Acid Receptor gamma (RARg), RARG (gene 5916) (UniProt P13631). Description: ATG_RARg_TRANS: Attagene TRANS-FACTORIAL HepG2 Assay for human Retinoic Acid Receptor gamma (RARg) (AID 2283009; active means hit-call score of the fitted dose curve at least 0.9, where 1 is the maximum). The method in brief:
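HepG2 transiently transfected with GAL4-UAS reporter units and chimeric NR-Gal4 constructs; 24 h compound exposure. Reporter mRNA quantified by RT-PCR, FAM labeling, HpaI digestion and capillary electrophoresis; gain-of-signal versus DMSO.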

Assay [9] addresses Peroxisome proliferator-activated receptor gamma (Homo sapiens) (UniProt P37231). Description: ATG_PPARg_TRANS: Attagene TRANS-FACTORIAL HepG2 Assay for human Peroxisome Proliferator-activated Receptor-gamma (PPARg) (AID 2283007; active means hit-call score of the fitted dose curve at least 0.9, where 1 is the maximum). The method, boiled down: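 Gain-of-signal endpoint relative to DMSO, derived from reporter mRNA levels quantified by RT-PCR and capillary electrophoresis. Cells were HepG2 transiently expressing a chimeric NR-Gal4 construct with GAL4-UAS reporters, exposed to chemicals for 24 h.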

Assay [10] has as its target Nuclear receptor subfamily 1 group I member 2 (Homo sapiens) (UniProt O75469). Description: ATG_PXR_TRANS: Attagene TRANS-FACTORIAL HepG2 Assay for human Pregnane X Receptor (PXR) (AID 2283008; active means hit-call score of the fitted dose curve at least 0.9, where 1 is the maximum). The method, boiled down:
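HepG2 cells transiently transfected with GAL4-UAS reporter units and PXR-Gal4 chimera, exposed 24 h. Reporter mRNA quantified by RT-PCR, fluorescent labelling, HpaI digestion and capillary electrophoresis; gain of signal vs DMSO.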

Assay [11] concerns the target human RAR-related Orphan Receptor beta (RORb), RORB (gene 6096) (UniProt Q92753). Description: ATG_RORb_TRANS: Attagene TRANS-FACTORIAL HepG2 Assay for human RAR-related Orphan Receptor beta (RORb) (AID 2283010; active means hit-call score of the fitted dose curve at least 0.9, where 1 is the maximum). The method in brief: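 HepG2 cells transiently transfected with GAL4-UAS reporter units expressing chimeric NR-Gal4 protein; reporter mRNA measured 24 h after dosing by RT-PCR, 6-FAM labelling and capillary electrophoresis. Gain-of-signal fitted relative to DMSO baseline.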

Assay [12] has as its target human Peroxisome Proliferator-activated Receptor delta (PPARd), PPARD (gene 5467) (UniProt Q03181). Description: ATG_PPARd_TRANS: Attagene TRANS-FACTORIAL HepG2 Assay for human Peroxisome Proliferator-activated Receptor delta (PPARd) (AID 2283002; active means hit-call score of the fitted dose curve at least 0.9, where 1 is the maximum). The method, boiled down:
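Measured quantity: GAL4-UAS reporter transcript induction in HepG2 after 24 h chemical dosing, with NR-Gal4 chimeras supplied by transient transfection. Detection by RT-PCR and capillary electrophoresis; upward fit against DMSO.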

Assay [13] has as its target Retinoic acid receptor alpha (Homo sapiens) (UniProt P10276). Description: ATG_RARa_TRANS: Attagene TRANS-FACTORIAL HepG2 Assay for human Retinoic Acid Receptor alpha (RARa) (AID 2283005; active means hit-call score of the fitted dose curve at least 0.9, where 1 is the maximum). The method in brief:
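HepG2 cells transiently transfected with multiple reporter units expressing chimeric RARα-GAL4 fusion, with GAL4-UAS-driven reporters. After 24 h compound exposure, reporter mRNA induction quantified by RT-PCR and capillary electrophoresis with fluorescent labeling; gain-of-signal fitted relative to DMSO control.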

For assay [14], the target named is human Retinoic Acid Receptor beta (RARb), RARB (gene 5915) (UniProt P10826). Description: ATG_RARb_TRANS: Attagene TRANS-FACTORIAL HepG2 Assay for human Retinoic Acid Receptor beta (AID 2283004; active means hit-call score of the fitted dose curve at least 0.9, where 1 is the maximum). The method in brief: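 HepG2, transient MRTU transfection, NR–Gal4 chimera, 24 h treatment; RT-PCR plus CE fluorescence detection of reporter mRNA; gain of signal vs DMSO.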
human Retinoic Acid Receptor beta (RARb), RARB (gene 5915), sequence (P10826 whole entry, looked up, the tested form may be a part): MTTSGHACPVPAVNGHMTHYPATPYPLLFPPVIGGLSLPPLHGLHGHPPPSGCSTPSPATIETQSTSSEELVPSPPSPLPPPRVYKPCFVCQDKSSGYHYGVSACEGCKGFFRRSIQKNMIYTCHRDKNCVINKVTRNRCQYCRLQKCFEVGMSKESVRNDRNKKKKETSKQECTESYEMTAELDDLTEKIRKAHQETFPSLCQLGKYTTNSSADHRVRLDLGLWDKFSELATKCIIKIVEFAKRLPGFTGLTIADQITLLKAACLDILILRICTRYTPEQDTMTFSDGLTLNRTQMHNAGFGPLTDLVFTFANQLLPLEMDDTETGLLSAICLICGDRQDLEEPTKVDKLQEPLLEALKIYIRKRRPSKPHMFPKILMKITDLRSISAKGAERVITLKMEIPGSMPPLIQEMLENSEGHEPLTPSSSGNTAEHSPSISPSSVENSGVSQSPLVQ

The term AC50 denotes the midpoint of the concentration-response curve, whichever way the signal moves.

Cellular tumor antigen p53 (Homo sapiens), sequence (P04637 whole entry, looked up): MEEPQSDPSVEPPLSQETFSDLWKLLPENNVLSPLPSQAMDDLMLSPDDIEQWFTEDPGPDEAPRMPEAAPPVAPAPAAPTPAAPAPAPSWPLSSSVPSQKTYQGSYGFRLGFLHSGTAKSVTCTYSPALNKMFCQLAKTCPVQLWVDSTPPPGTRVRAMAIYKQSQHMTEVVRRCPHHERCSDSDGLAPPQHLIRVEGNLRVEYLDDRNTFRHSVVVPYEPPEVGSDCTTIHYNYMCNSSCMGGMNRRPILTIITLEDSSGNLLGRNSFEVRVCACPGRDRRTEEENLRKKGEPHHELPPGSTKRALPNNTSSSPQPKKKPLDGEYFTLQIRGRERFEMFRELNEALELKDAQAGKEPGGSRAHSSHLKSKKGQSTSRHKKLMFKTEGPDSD
human Peroxisome Proliferator-activated Receptor alpha (PPARa), PPARA (gene 5465), sequence (Q07869 whole entry, looked up, the tested form may be a part): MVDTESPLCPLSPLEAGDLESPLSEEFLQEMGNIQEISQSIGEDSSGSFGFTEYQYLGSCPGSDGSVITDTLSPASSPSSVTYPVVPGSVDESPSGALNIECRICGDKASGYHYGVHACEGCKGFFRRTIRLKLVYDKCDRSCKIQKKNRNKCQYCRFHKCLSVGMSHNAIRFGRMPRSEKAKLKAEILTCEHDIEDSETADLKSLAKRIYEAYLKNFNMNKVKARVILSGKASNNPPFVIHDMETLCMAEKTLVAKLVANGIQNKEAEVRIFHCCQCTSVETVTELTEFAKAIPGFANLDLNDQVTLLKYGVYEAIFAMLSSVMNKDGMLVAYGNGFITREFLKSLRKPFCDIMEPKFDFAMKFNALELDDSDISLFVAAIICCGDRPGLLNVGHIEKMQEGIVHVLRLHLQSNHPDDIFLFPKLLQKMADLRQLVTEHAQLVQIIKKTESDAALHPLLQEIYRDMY
human Retinoic Acid Receptor gamma (RARg), RARG (gene 5916), sequence (P13631 whole entry, looked up, the tested form may be a part): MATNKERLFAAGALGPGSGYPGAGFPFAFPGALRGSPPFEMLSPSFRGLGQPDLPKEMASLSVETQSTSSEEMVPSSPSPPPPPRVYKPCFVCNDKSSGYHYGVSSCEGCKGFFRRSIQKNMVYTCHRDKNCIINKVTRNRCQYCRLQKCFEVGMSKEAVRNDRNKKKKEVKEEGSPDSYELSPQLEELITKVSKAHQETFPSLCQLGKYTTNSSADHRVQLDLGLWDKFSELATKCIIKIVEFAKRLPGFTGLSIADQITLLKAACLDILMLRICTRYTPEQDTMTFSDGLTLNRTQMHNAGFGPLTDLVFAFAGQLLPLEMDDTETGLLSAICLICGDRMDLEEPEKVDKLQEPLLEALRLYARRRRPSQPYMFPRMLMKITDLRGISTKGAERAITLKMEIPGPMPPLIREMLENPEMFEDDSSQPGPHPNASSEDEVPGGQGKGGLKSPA
human Peroxisome Proliferator-activated Receptor delta (PPARd), PPARD (gene 5467), sequence (Q03181 whole entry, looked up, the tested form may be a part): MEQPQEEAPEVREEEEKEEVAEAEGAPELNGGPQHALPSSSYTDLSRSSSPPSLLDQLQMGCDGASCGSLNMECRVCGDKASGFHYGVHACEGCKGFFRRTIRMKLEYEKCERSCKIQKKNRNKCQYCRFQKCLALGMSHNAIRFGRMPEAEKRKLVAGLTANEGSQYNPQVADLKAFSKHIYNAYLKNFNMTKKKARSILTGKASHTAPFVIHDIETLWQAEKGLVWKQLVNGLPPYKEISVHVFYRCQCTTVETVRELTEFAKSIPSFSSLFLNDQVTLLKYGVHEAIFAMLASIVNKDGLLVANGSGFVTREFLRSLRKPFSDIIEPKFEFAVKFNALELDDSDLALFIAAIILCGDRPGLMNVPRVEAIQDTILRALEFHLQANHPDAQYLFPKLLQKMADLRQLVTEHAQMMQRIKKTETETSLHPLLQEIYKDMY
human RAR-related Orphan Receptor beta (RORb), RORB (gene 6096), sequence (Q92753 whole entry, looked up, the tested form may be a part): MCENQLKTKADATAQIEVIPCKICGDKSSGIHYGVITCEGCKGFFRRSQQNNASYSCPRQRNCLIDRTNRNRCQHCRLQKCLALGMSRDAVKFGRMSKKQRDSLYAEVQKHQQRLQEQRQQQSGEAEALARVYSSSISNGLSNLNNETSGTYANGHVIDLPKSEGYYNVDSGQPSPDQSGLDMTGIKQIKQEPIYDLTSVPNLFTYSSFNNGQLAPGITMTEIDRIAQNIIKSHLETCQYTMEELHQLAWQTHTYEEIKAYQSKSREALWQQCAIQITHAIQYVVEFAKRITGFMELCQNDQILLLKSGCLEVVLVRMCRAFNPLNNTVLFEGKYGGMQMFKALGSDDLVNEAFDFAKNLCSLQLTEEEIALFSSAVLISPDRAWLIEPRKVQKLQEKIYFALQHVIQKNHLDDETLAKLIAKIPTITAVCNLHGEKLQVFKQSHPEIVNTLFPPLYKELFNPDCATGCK
Retinoic acid receptor alpha (Homo sapiens), sequence (P10276 whole entry, looked up, the tested form may be a part): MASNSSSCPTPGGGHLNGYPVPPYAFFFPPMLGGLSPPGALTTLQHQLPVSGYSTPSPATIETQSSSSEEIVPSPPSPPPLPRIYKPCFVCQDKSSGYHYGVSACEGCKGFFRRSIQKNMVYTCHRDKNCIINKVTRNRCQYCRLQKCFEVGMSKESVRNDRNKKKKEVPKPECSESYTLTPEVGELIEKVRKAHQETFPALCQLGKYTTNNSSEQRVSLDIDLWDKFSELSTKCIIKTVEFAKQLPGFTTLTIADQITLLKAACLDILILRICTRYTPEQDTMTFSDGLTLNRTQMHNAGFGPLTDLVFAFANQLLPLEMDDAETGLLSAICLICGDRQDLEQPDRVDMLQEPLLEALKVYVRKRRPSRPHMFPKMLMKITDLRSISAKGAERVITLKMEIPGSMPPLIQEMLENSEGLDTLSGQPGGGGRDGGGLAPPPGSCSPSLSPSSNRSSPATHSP
Myc proto-oncogene protein (Homo sapiens), sequence (P01106 whole entry, looked up): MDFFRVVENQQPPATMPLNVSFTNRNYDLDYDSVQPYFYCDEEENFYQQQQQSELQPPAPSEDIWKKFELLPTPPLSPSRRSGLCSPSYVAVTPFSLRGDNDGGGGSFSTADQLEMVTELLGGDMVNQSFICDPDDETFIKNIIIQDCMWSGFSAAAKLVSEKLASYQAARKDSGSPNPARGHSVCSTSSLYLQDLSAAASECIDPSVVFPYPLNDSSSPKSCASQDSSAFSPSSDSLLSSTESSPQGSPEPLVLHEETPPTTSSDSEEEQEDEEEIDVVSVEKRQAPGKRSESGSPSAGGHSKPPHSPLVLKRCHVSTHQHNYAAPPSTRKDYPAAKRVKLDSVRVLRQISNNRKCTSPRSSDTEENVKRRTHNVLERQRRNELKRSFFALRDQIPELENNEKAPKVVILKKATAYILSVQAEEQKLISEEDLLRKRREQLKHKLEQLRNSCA
Nuclear receptor subfamily 1 group I member 2 (Homo sapiens), sequence (O75469 whole entry, looked up, the tested form may be a part): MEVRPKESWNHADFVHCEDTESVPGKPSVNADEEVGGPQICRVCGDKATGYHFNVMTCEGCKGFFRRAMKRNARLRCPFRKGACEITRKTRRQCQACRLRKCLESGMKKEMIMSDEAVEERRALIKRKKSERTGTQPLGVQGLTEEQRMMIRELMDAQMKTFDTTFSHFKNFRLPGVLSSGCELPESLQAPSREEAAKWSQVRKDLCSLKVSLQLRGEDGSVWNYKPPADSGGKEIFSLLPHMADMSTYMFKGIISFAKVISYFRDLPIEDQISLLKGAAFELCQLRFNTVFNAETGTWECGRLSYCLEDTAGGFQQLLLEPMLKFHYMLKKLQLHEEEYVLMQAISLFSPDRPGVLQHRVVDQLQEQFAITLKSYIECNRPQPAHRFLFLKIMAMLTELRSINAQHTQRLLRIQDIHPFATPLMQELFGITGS
Peroxisome proliferator-activated receptor gamma (Homo sapiens), sequence (P37231 whole entry, looked up, the tested form may be a part): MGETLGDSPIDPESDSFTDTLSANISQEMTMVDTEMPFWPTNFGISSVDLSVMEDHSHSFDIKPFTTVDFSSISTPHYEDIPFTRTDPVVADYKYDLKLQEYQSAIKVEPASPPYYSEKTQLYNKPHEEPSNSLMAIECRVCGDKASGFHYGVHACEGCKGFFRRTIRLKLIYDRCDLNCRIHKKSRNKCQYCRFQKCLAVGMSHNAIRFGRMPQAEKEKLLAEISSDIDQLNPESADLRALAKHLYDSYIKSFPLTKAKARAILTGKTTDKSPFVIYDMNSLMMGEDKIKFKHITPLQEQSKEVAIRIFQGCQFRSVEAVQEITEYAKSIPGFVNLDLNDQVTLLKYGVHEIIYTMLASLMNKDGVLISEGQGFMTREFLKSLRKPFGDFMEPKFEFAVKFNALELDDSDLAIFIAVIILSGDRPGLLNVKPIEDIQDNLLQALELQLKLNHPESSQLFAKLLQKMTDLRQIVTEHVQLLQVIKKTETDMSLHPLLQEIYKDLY

On to `CCC(C)=O`, for which the molecule was called inactive in [1], in assay [2], in [3], in assay [4], in [5] and in assay [6]. For the same molecule, the result in assay [7] and in [8] was inactive.
For the molecule `CCOC(=O)CCc1ccccc1`, the result in assay [1], in assay [2], in [3], in assay [4], in [5] and in [6] was inactive. Also, the call in assay [7], in [9], in assay [10] and in assay [8] was inactive.
Consider `CCCN(CCC)S(=O)(=O)c1ccc(C(=O)O)cc1`, for which the molecule was classed as inactive in assay [1], in assay [2], in assay [3], in assay [4], in assay [5] and in [6]. Further, the call in [7], in assay [9] and in assay [11] was inactive. In addition, the half-maximal activity concentration (AC50) in assay [10] is 18.7 µM (active).
On to `CCCC(C)=O`, for which the result in assay [1], in assay [2], in assay [3], in assay [4], in assay [5] and in [6] was inactive. The call in assay [12], in assay [13], in assay [8] and in assay [11] was inactive.
As to `Cc1ccc(OC(=O)c2ccccc2O)cc1`, the result in [1], in [2], in [3], in [5], in assay [6] and in assay [7] was inactive. The result in [9] and in assay [10] was inactive. The AC50 in [4] was 51.2 µM (active).
On to `CC(=O)CC(=O)Nc1ccc(C)cc1C`, for which the call in assay [1], in [2], in assay [3], in assay [4], in assay [5] and in assay [6] was inactive. The molecule was classed as inactive in [7] and in assay [10].
As to `CCOC(=O)c1ccc(N)cc1`, the molecule was called inactive in assay [1], in [2], in assay [3], in [4], in [5] and in assay [6]. The outcome in assay [7], in assay [9] and in assay [10] was inactive.
In the case of `COC(=O)c1ccc(OC)cc1`, the molecule was called inactive in assay [1], in assay [2], in assay [3], in [4], in [5] and in assay [6]. Besides, the outcome in [7] and in assay [9] was inactive.
`CC(C)Nc1nc(N)nc(Cl)n1`: the molecule was classed as inactive in assay [1], in assay [2], in assay [3], in assay [4], in [5] and in [6]. The result in assay [12], in [9] and in assay [10] was inactive.
Regarding `[Cl][Au]([Cl])[Cl]`, the molecule was called inactive in assay [1], in assay [2], in assay [3], in assay [5], in assay [6] and in [12]. The AC50 in [4] was 0.156 µM (active).
Take `COc1cc(C(C)C)ccc1C`: the molecule was called inactive in assay [1], in assay [2], in assay [3], in assay [4], in assay [5] and in assay [6]. Also, the outcome in [12], in assay [14] and in [8] was inactive.
With `CCOC(=O)CC(C)O` (stereo not given), the molecule was classed as inactive in assay [1], in [2], in assay [3], in assay [4], in assay [5] and in [6]. The outcome in assay [7], in [9] and in assay [8] was inactive.
In the case of `COCCc1ccc(OCC(O)CNC(C)C)cc1` (stereo not given), the outcome in assay [1], in [2], in assay [3], in [4], in [5] and in assay [6] was inactive. The molecule was classed as inactive in [12], in assay [13], in [9] and in assay [10].
For `O=C(CS)OCCOC(=O)CS`, the molecule was called inactive in assay [1], in assay [2], in assay [5], in assay [7] and in [9]. In addition, the results for the concentration at half-maximal activity (AC50) in assay [3], in assay [4] and in assay [6] were 43.8 µM (active), 148 µM (active) and 100 µM (active), respectively.
Consider `C=CC(C)C#N` (stereo not given), for which the molecule was called inactive in assay [1], in [2], in [3], in [4], in [5] and in [6]. Moreover, the call in assay [12], in assay [14], in assay [9], in assay [10] and in assay [8] was inactive.
For `CCCCOCC`, the molecule was called inactive in assay [1], in [2], in assay [3], in assay [4], in assay [5] and in assay [6]. Besides, the call in assay [12], in [13], in assay [9] and in assay [11] was inactive.
In the case of `C1CCOC1`, the molecule was classed as inactive in [1], in assay [2], in [3], in assay [4], in assay [5] and in assay [6]. The molecule was classed as inactive in [12], in [13], in [9], in assay [10], in assay [8] and in assay [11].
Take `CC(C)C[C@H](NC(=O)OCC1c2ccccc2-c2ccccc21)C(=O)O`: the molecule was classed as inactive in assay [1], in assay [2], in assay [3], in [5], in assay [6] and in assay [11]. Besides, the AC50 in [4] is 31.1 µM (active); in assay [7], 40 µM (active); in assay [9], 23.1 µM (active).
On to `c1ccc2[nH]cnc2c1`, for which the call in assay [1], in [2], in assay [3], in assay [4], in assay [5] and in assay [6] was inactive. Also, the molecule was classed as inactive in [7], in assay [13] and in [8].
In the case of `C#CC(C)(O)CC(C)C` (stereo not given), the molecule was classed as inactive in assay [1], in [2], in assay [3], in [4], in assay [5] and in assay [6]. For the same molecule, the molecule was classed as inactive in [7], in assay [9], in assay [10] and in assay [8].
